Bioassay records: PubChem BioAssay, National Center for Advancing Translational Sciences (NCATS)
DRD3 antagonist: blocks the human D3 dopamine receptor; max response, negative = inhibition, %; 360,000 compounds, 2.5% hits; D3R cells, DiscoveRx beta-arrestin luminescence, antagonist mode; hits give low values; in the data active = max response below about -50%; inconclusive = no clear call, values can overlap the other calls
Target sequence (P35462 whole entry, looked up): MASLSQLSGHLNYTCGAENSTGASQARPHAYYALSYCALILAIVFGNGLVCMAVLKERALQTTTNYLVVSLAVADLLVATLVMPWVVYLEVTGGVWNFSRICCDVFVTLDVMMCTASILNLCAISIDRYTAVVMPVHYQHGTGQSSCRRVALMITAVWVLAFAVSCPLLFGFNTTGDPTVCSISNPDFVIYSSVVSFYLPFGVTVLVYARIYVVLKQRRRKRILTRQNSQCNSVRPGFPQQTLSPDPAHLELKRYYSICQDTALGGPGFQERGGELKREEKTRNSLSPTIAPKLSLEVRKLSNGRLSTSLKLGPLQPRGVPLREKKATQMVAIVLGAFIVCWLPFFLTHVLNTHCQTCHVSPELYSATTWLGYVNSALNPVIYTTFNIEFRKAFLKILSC
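Cells plated overnight at 1500 cells/well, then exposed to library compounds with dopamine controls for 90 minutes at 37 degrees C. DiscoveRx reagent added for 30–60 minutes at room temperature; luminescence read, quantitative HTS format.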
GLP-1R agonist: agonists of human GLP-1 receptor; P43220; HEK293 GLP-1R CRE-luciferase, luminescence, 4-6 h; cells express a hypersensitive GLP-1R form; Potency, µM (titrated, usually from 45.6 µM), actives largely listed as activators; 380,000 compounds, 0.007% hits; AID 624172
D3 ag: activates the human D3 dopamine receptor | D3R DiscoveRx beta-arrestin cells, luminescence, 90 min | max activation, % | P35462 | 410,000 compounds, 0.58% hits; in the data active = max activation above about 30%
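Agonist mode: compounds and dopamine controls were applied to plated cells for 90 min at 37 degrees C after an overnight attachment at 1500 cells/well. Luminescent read-out followed 30 - 60 minutes at room temperature with DiscoveRx detection reagent.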
GLP-1R inv ag: GLP-1 receptor (human) inverse agonism. HEK293 GLP-1R CRE-luciferase, luminescence, 24 h; GLP-1R form is constitutively active. Potency, µM (top dose mostly 38.3 µM), hits mostly inhibitors. 410,000 compounds, 1.6% hits. AID 624417; note: nearly all actives have a fitted effect of over 55% in size
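Readout was luciferase luminescence, measured 12 min after detection reagent at room temperature. Beforehand, GLP-1R reporter HEK293 cells had sat 12 h, then received compounds for 24 hr at 37 deg C.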
A number is an active result; - = inactive; ? = inconclusive; . = no result shown. Shown are actives, neighbours in structure and some others; about 4.3% of the full set was active somewhere. Unless noted, calls come from the whole dose curve; as a rule, active = well fitted curve in the direction sought with a large enough effect; inconclusive = small, poorly fitted or top-dose-only effect, or another doubt; inactive = no such curve, though single readings can be large; an effect the other way counts as inactive or inconclusive.

SMILES | DRD3 antagonist | GLP-1R agonist | D3 ag | GLP-1R inv ag
Cc1ccc(C)n1-n1c(C)nc2sc3c(c2c1=O)CCCCC3 | - | - | - | 11µM
O=C(/C=C/c1cc(Br)ccc1F)OCC(=O)N1CCOCC1 | - | - | - | -
COC(=O)c1ccc(C(=O)OC)c(NC(=O)CSCc2ccc(Br)cc2)c1 | - | - | - | 7.9µM
Cc1cc(Br)ccc1NC(=O)CNC(=O)CN1C(=O)NC2(CCCCCC2)C1=O | - | - | - | -
COc1ccc(C(=O)c2sc(Nc3cccc(OC)c3)c(C(=O)Nc3cccc(C)c3C)c2N)cc1 | - | - | - | ?
CSC(=Nc1ccccc1)N=C(SCc1ccccc1)N(C)C | -84 | - | - | 3.5µM
c1ccc(CN2CCN(CCCNc3ccc4nnc(-c5ccccc5)n4n3)CC2)cc1 | - | - | - | ?
COc1cc(C(CC(=O)Nc2cc(C)ccc2C)N2Cc3ccccc3C2=O)cc(OC)c1OC (configuration not stated) | . | - | - | -
O=C(c1cccc(F)c1)N1CCCC(C(=O)N2CCCCCC2)C1 (configuration not stated) | - | - | - | -
COc1ccc(S(=O)(=O)N2CCC(N3CCN(Cc4ccc(F)cc4)C(=O)C3=O)CC2)cc1 | . | . | - | -
COc1ccccc1N1CCN(CC(O)COc2ccc3c(C)cc(=O)oc3c2)CC1 (configuration not stated) | -77 | - | - | -
CCc1ccc(OCc2cc(=O)n3c4c(sc3n2)CCCC4)cc1 | . | - | - | -
CC(C)(C)c1ccc(OCC(=O)NCCN2CCCC2)cc1 | -57 | - | - | ?
O=C(COC(=O)c1ccc2[nH]c3c(c2c1)CCCC3)Nc1ccccc1Cl | - | - | - | -
COc1ccc(-c2n(CC(=O)OC3CC(C)CCC3C(C)C)c3ccccc3[n+]2C)cc1 (configuration not stated) | -86 | - | - | 7.1µM
CC(C)CN1CCC(=O)N([C@H](CSc2ccc(Br)cc2)c2ccccc2)CC1 | - | - | - | -
CCOc1ccc2[nH]c(C)c(CN3CCN(CC)CC3)c(=O)c2c1 | - | - | - | -
CC(Oc1ccc(Br)cc1)C(=O)N(Cc1ccccc1)c1c(N)n(Cc2ccccc2)c(=O)[nH]c1=O (configuration not stated) | -60.9 | - | - | -
CCOC(=O)c1c(/N=C/c2cc(OC)cc([N+](=O)[O-])c2O)sc(C)c1C | -71 | - | - | -
CCOc1ccccc1NC(=O)CCCN1C(=S)NC(C)(C)CC1C (configuration not stated) | - | - | - | -
COC(CNC(=O)C1CCCN1C(=O)OCc1ccccc1)OC (configuration not stated) | - | - | - | -
COC(=O)C1=C(C(=O)OC)[C@@H]2N(C)c3ccccc3[C@@]23C[C@@H](CO)N(C(=O)C2CCC2)C3=N1 | -53 | - | - | -
COCCCNCCCCSc1ccc(Cl)cc1 | ? | - | - | 11µM
COc1ccc(NC(=O)c2c(NCc3ccc(C)o3)sc3c2CCCCC3)c(OC)c1 | . | . | - | ?
CCOC(=O)c1cccc(NC(=O)CSc2cc(=O)n(C)c3ccccc23)c1 | . | . | - | -
SMILES | DRD3 antagonist | GLP-1R agonist | D3 ag | GLP-1R inv ag
CNCc1c(OCc2ccccc2)ccc2ccccc12 | ? | - | - | ?
O=C(N/N=C/c1ccccc1[N+](=O)[O-])c1ccc2c(c1)OCCO2 | - | - | - | -
Cc1ncc(CO)c(/C=N/NC(=S)Nc2ccc(F)cc2)c1O | - | - | - | -
Cc1cccc(C)c1OCCCCN1CCNCC1 | - | - | - | ?
Cc1ccc(NC(=O)c2sc3nc(C)nc(N4CCN(c5ccccn5)CC4)c3c2C)c(C)c1 | - | - | - | 11.2µM
COc1ccccc1N1CCN(CCN(C(=O)c2ccc(F)cc2)c2ccccn2)CC1 | -116 | - | - | -
O=C(/C=C/c1ccc(Cl)cc1Cl)NC(=S)Nc1ccc(CN2CCOCC2)cc1 | -83 | - | - | -
Cc1ccc(/C=N/n2c(-c3ccccc3)csc2=S)cc1 | . | - | - | .
CCCCC(Sc1nc(C)c(Cc2ccccc2)c(=O)[nH]1)C(=O)O (configuration not stated) | - | - | - | -
O=P(c1ccccc1)(c1ccccc1)C(c1ccco1)N1CCOCC1 (configuration not stated) | -61 | - | - | -
COc1ccc(C(=O)NCCN2CCCC2)cc1OC | - | - | - | -
COc1cc(CN2CCCC(CO)(Cc3ccccc3)C2)ccc1O (configuration not stated) | ? | - | - | ?
CC(C)(C)C(=O)CSc1nc2ccsc2c(=O)n1Cc1ccccc1Cl | . | . | - | -
CN1CCC(OC2c3ccccc3CCc3ccccc32)CC1 | -99 | - | - | ?
